In the library only some 6.1% were active in any assay of this set; here they are far more common.
ERK AVP inh: qHTS Assay for Inhibitors of the ERK Signaling Pathway using a Homogeneous Screening Assay; hit rate 0.99% among 72,000; Potency, µM (series often up to 57.5 µM), without a hit: top-dose activity, negative = inhibition, usual class: inhibitors; HEK293-V1b, vasopressin-stimulated pERK AlphaScreen; AID 995, 2007; also: % is scaled to controls: 0 for no effect and ±100 for the full control effect; nearly all actives have a fitted effect of over 55% in size
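V1b-HEK293 cells; cpd 30 min 37C; 25 nM vasopressin 5 min; lyse 10 min; AlphaScreen beads 5 hr RT. Normalized to DMSO basal and 25 nM vasopressin; AC50 by Hill fit.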
PK Bst: Pyruvate Kinase; purified pyruvate kinase, luminescence ATP production; ribose 5-phosphate activator present at AC10; Potency, µM; hit rate 1.2% among 51,000; AID 361, 2006; in the data active = potency below about 11 µM; inconclusive = mostly about 12 µM to 25 µM;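 the screen sought inhibitors and activators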;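 also: scaled between full activation by ribose 5 phosphate and full inhibition by luteolin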
TSHR ag: qHTS Assay for Agonists of the Thyroid Stimulating Hormone Receptor; hit rate 0.48% among 73,000; Potency, µM (doses to about 57.1 µM), without a hit: at the highest dose activation, most hits filed as activators; Thyrotropin receptor (Homo sapiens), P16473; HEK293-CNG-TSHR cells (CNG channel as cAMP sensor), membrane potential dye, cAMP; active = well fitted activation curve with a large enough effect in the main read-out, with a control signal flat, not every such curve was filed as active; inconclusive = small, poorly fitted or top-dose-only effect, or a change in a side signal; inactive = no such curve, though single readings can be large or run the other way; % of control where 0% means no effect;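 also: the control signal comes from parental cells without the receptor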
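HEK 293 cells stably expressing TSHR and a modified CNG channel, with CNG-only parental cells as counterscreen, were preloaded 60 min at room temperature with membrane potential dye containing 100 uM RO 20-1724. Compound exposure was 30 min, and depolarization was read as fluorescence at 590 nm.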
GBA activity: Glucocerebrosidase; Lysosomal acid glucosylceramidase (Homo sapiens), P04062; purified enzyme, resorufin glucoside fluorescence (screen aimed at inhibitors), 20 min; Potency, µM; hit rate 1.1% among 48,000; AID 360, 2006; in the data active = potency below about 15 µM; inconclusive = mostly about 16 µM to 33 µM;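 also: the screen sought inhibitors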
Target sequence (P04062 whole entry, looked up): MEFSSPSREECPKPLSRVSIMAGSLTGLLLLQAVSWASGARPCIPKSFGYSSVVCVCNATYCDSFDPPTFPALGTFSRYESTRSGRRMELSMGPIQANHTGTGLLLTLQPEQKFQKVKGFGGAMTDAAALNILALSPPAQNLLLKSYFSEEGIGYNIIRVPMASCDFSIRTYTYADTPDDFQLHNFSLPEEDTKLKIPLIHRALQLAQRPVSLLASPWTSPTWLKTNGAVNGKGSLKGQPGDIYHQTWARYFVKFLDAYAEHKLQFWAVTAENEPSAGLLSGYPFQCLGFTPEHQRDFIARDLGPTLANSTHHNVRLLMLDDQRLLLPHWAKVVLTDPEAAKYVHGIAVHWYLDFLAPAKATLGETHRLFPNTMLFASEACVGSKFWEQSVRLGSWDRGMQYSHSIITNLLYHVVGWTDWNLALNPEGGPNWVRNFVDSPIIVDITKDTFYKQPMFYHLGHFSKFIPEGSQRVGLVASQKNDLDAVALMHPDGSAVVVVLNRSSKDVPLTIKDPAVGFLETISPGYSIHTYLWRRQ
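Wild-type enzyme at 0.2 nM final in 50mM citric acid/KH2PO4, 10mM sodium taurocholate, 0.01% tween-20, pH 5.9, with resorufin beta-D-glucopyranoside at 30 uM final. Compounds titrated, 20 min at RT, red fluorescence read; AC50 from titration.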
FLuc inh: qHTS Assay for Inhibitors of Firefly Luciferase | purified firefly luciferase, luminescence, 8 min | Potency, µM (top dose mostly 57.1 µM), for inactives: top-dose activity change, negative = inhibition, hits mostly inhibitors | hit rate 2.2% among 72,000; also: % is scaled to controls: 0 for no effect and ±100 for the full control effect; nearly all actives have a fitted effect of over 40% in size
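Firefly luciferase (PKLight detection mix) with 10 uM ATP in pH 7.2 imidazole buffer (KCl, MgCl2, Tween 20, BSA). Compounds tested across a concentration series (qHTS). Luminescence read after 8 min at ambient temperature.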
HEK293 cAMP ctrl: qHTS Assay for Agonists of the Thyroid Stimulating Hormone Receptor: Activators of Intracellular cAMP Concentrations in Parental HEK 293. AID 938, 2007. hit rate 2.5% among 73,000. parental HEK293 CNG cAMP sensor, membrane potential fluorescence. Potency, µM (highest dose often 57.1 µM), for inactives: at the highest dose activation, hits mostly activators; also: % of control where 0% means no effect; nearly all actives have a fitted effect of over 55% in size
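Counterscreen for endogenous-receptor signalling: CNG-channel HEK 293 cells report cAMP rise by membrane depolarization. After 60 min dye equilibration with 100 uM RO 20-1724, compounds incubated 30 min before bottom-read fluorescence at 590 nm.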
* hit, by the source's call; [ ] = remark or other dose. Unless noted, calls follow the shape of the dose curve; as a rule, active = well fitted curve in the direction sought with a large enough effect; inconclusive = small, poorly fitted or top-dose-only effect, or another doubt; inactive = no such curve, though single readings can be large; an effect the other way counts as inactive or inconclusive. Potency is read from the fitted curve at half-maximal effect.

`Cc1ccc2c(c1)-c1cc(C)nn1C(c1sccc1C)N2` (stereo not given) gave ERK AVP inh 13%, PK Bst 11*, TSHR ag inconclusive, FLuc inh inconclusive and HEK293 cAMP ctrl inconclusive.
For CCOC(=O)c1ccc(N2C(=O)c3n[nH]c(C)c3C2c2ccccc2)cc1 (stereo not given) the results were ERK AVP inh inconclusive, PK Bst >57, TSHR ag inconclusive, GBA activity >77, FLuc inh 1% and HEK293 cAMP ctrl 32µM*.
Cc1nn(-c2ccccn2)c2c1-c1nc(N)ncc1CC2 was read as ERK AVP inh 4%, PK Bst inconclusive, TSHR ag 2%, GBA activity >77, FLuc inh 10µM* and HEK293 cAMP ctrl 15%.
Screening C=CCNc1oc(-c2cccc3ccccc23)nc1C#N returned ERK AVP inh inconclusive, PK Bst >57, TSHR ag -15%, GBA activity >77, FLuc inh -13% and HEK293 cAMP ctrl -8%.
COc1ccc(CNc2cc(C)nc3ncnn23)c(OC)c1 was read as ERK AVP inh -7%, PK Bst >57, TSHR ag inconclusive, GBA activity >77, FLuc inh 3% and HEK293 cAMP ctrl 4µM*.
`CC1(C)CC(N2CCN(c3ccccc3)CC2)=CC(=[N+]2CCCC2)C1` gave ERK AVP inh -10%, PK Bst >57, TSHR ag inconclusive, GBA activity >77, FLuc inh 1% and HEK293 cAMP ctrl 7.9µM*.
For O=C(CCCOc1ccc(Cl)cc1Cl)N1CCN(c2ccccn2)CC1 the results were ERK AVP inh 40µM*, PK Bst >57, TSHR ag inconclusive, GBA activity >77, FLuc inh 0% and HEK293 cAMP ctrl inconclusive.
Cc1ccc2nc(-c3ccc4c(c3)OCCO4)cc(C(=O)O)c2c1 was read as ERK AVP inh 0%, PK Bst inconclusive, TSHR ag -6%, GBA activity >77, FLuc inh 13µM* and HEK293 cAMP ctrl -3%.
For Cc1c(C(=O)Nc2ccc3c(c2)OCO3)sc2nc(-c3ccccc3)cn12 the results were ERK AVP inh 6%, PK Bst >57, TSHR ag inconclusive, GBA activity inconclusive, FLuc inh -3% and HEK293 cAMP ctrl inconclusive.
Screening CCOC(=O)c1cnc(-n2nc(C)cc2C)nc1NCc1ccccc1 returned ERK AVP inh inconclusive, PK Bst >57, TSHR ag inconclusive, GBA activity >77, FLuc inh -4% and HEK293 cAMP ctrl 20µM*.
CN1C[C@@H](O)[C@@H](O)[C@@H](O)[C@@H]1CO was read as TSHR ag -3%, FLuc inh 3% and HEK293 cAMP ctrl -5%.
`O=C(CN1CCc2ccccc2C1)N1CCN(S(=O)(=O)c2ccccc2)CC1` gave ERK AVP inh 16%, PK Bst >57, TSHR ag 17%[11.4 µM], GBA activity >77, FLuc inh -1% and HEK293 cAMP ctrl 8%.
For O=C(CSc1nnc(-c2ccc(Br)cc2)o1)Nc1cccc2ccccc12 the results were ERK AVP inh 1%, PK Bst >57, TSHR ag 0.04µM*, GBA activity >77, FLuc inh 3% and HEK293 cAMP ctrl 12%.
For COc1ccc(O)c(-c2cc(-c3cccc(Br)c3)n[nH]2)c1 the results were ERK AVP inh inconclusive, TSHR ag -31%, FLuc inh -26% and HEK293 cAMP ctrl -29%.
For Cc1ccc(-c2cc3nc(C)cc(NCc4ccco4)n3n2)cc1 the results were ERK AVP inh 9%, PK Bst 6.5*, TSHR ag 5%, GBA activity >77, FLuc inh 7.9µM* and HEK293 cAMP ctrl 12%.
COc1ccc(C)cc1NC(=O)c1cc2ccccc2o1 was read as ERK AVP inh 0%, PK Bst >57, TSHR ag inconclusive, GBA activity inconclusive, FLuc inh inconclusive and HEK293 cAMP ctrl 20µM*.
Screening CC(C)(C)c1ccc(OC2C(O)COC2/C=C/C#Cc2ccccc2)cc1 (stereo not given) returned ERK AVP inh 21%[11.5 µM], TSHR ag 5%[11.4 µM] and HEK293 cAMP ctrl 6%[11.4 µM].
`O=C(O)c1ccccc1-c1ccccc1C(=O)Nc1ccc2c(c1)Cc1ccccc1-2` gave ERK AVP inh 1%[11.5 µM], FLuc inh 7%[11.4 µM] and HEK293 cAMP ctrl 6%[11.4 µM].
Screening CN(C)c1ccc(-c2cncnc2NCc2ccccc2)cc1 returned ERK AVP inh 25µM*, TSHR ag 28%, FLuc inh -1%[2.29 µM] and HEK293 cAMP ctrl -22%.
`C=CCn1c(NCc2ccccc2)nc2ccccc21` gave ERK AVP inh -5%, PK Bst >57, TSHR ag 16%, GBA activity >77, FLuc inh -9% and HEK293 cAMP ctrl 16%.
For Fc1cccc(Cl)c1CSc1nnc(COc2cccc3cccnc23)o1 the results were ERK AVP inh inconclusive, PK Bst inconclusive, TSHR ag inconclusive, GBA activity >77, FLuc inh 0% and HEK293 cAMP ctrl 25µM*.
`CCOc1ccc(-c2cc(C(=O)N3CCN(C)CC3)c3ccccc3n2)cc1` gave ERK AVP inh -28%, PK Bst 3.1*, TSHR ag 10%, GBA activity >77, FLuc inh 2µM* and HEK293 cAMP ctrl 20%.
Screening O=C(O)CCSc1nc2ccccc2s1 returned ERK AVP inh -10%, PK Bst >57, GBA activity >77, FLuc inh 3% and HEK293 cAMP ctrl 22%.
Screening C[C@@H]1/C=C\CC(=O)OC[C@H]2O[C@@H](C=C[C@@H]2O)[C@H](C)/C=C\CC(=O)OC1 returned ERK AVP inh 6%[11.5 µM], TSHR ag -2%[11.4 µM], FLuc inh 1%[11.4 µM] and HEK293 cAMP ctrl 2%[11.4 µM].
`COc1ccc(CN(C(=O)CN2C(=O)COc3ccccc32)C2CCCC2)c(OC)c1` gave ERK AVP inh -3%, PK Bst >57, TSHR ag inconclusive, GBA activity >77, FLuc inh 0% and HEK293 cAMP ctrl 20µM*.
For CCCn1c(-c2ccc(OC)cc2)nc2ccccc21 the results were ERK AVP inh -25%, TSHR ag inconclusive, FLuc inh -5% and HEK293 cAMP ctrl 25µM*.
Screening CC(C)OC(=O)CN1CCN(C2c3ccccc3-c3ccccc32)CC1 returned ERK AVP inh 10%, PK Bst >57, TSHR ag 25µM*, GBA activity >77, FLuc inh 2% and HEK293 cAMP ctrl 19%.
Screening CCN(c1cccc(C)c1)S(=O)(=O)c1cccc(C(=O)O)c1 returned TSHR ag -6% and HEK293 cAMP ctrl 4%.

Screening results: PubChem, National Center for Advancing Translational Sciences (NCATS)
